# Measurements taken from the supplement of paper PMC12282887.
# ± gives the standard deviation of the averaged measurements.
# How the values were obtained:
# Experiment in all cases: promoter activity interaction Z-score (Lux/OD deviation from empty-vector control); higher = stronger promoter induction by the compound
# [1] = tested on: E. coli BW25113 acrABp lux reporter
# In short: (§1)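 E. coli BW25113, as wild type or one of three single-gene deletion strains, carried low-copy luxCDABE promoter reporters and grew in 40 µl LB Lennox in 384-well plates at 37°C, with OD600 and luminescence read every 30 min for 12 h. Each compound was run at four 1:2 dilutions in biological duplicates, integration spanned 0–8 h for wild type and 1–9 h for deletion strains, and wells under 10% of the median growth value were dropped. The score is the Z-transformed residual of growth-normalised luminescence fitted against a control.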
# [2] = tested on: E. coli BW25113 marRABp lux reporter
# In short: as §1
# [3] = tested on: E. coli BW25113 micFp lux reporter
# In short: as §1
# [4] = tested on: E. coli BW25113 ompFp lux reporter
# In short: as §1
# [5] = tested on: E. coli BW25113 robp lux reporter
# In short: as §1
# [6] = tested on: E. coli BW25113 soxSp lux reporter
# In short: as §1
# [7] = tested on: E. coli BW25113 tolCp lux reporter
# In short: as §1
# [8] = 19.7 µg/ml, genetic background: wild type
# [9] = 19.7 µg/ml, genetic background: ΔmarA
# [10] = 19.7 µg/ml, genetic background: Δrob
# [11] = 19.7 µg/ml, genetic background: ΔsoxS
# [12] = 39.3 µg/ml, genetic background: wild type
# [13] = 39.3 µg/ml, genetic background: ΔmarA
# [14] = 39.3 µg/ml, genetic background: Δrob
# [15] = 39.3 µg/ml, genetic background: ΔsoxS
# [16] = 78.6 µg/ml, genetic background: wild type
# [17] = 78.6 µg/ml, genetic background: ΔmarA
# [18] = 78.6 µg/ml, genetic background: Δrob
# [19] = 78.6 µg/ml, genetic background: ΔsoxS
# [20] = 157.2 µg/ml, genetic background: wild type
# [21] = 157.2 µg/ml, genetic background: ΔmarA
# [22] = 157.2 µg/ml, genetic background: Δrob
# [23] = 157.2 µg/ml, genetic background: ΔsoxS
smiles,measurement,setting,value
CC(=O)[C@H]1CC[C@H]2[C@@H]3CCC4=CC(=O)CC[C@]4(C)[C@H]3CC[C@]12C [Progesterone],promoter activity interaction Z-score,[1]; [8],-0.247 ± 0.13
same,promoter activity interaction Z-score,[1]; [9],-0.405 ± 0.19
same,promoter activity interaction Z-score,[1]; [10],-0.0328 ± 0.098
same,promoter activity interaction Z-score,[1]; [11],-0.282 ± 0.25
same,promoter activity interaction Z-score,[1]; [12],-0.262 ± 0.14
same,promoter activity interaction Z-score,[1]; [13],-0.838 ± 0.1
same,promoter activity interaction Z-score,[1]; [14],-0.217 ± 0.17
same,promoter activity interaction Z-score,[1]; [15],-0.38 ± 0.34
same,promoter activity interaction Z-score,[1]; [16],0.00448 ± 0.24
same,promoter activity interaction Z-score,[1]; [17],-0.886 ± 0.13
same,promoter activity interaction Z-score,[1]; [18],-0.151 ± 0.044
same,promoter activity interaction Z-score,[1]; [19],-0.0393 ± 0.056
same,promoter activity interaction Z-score,[1]; [20],-0.214 ± 0.34
same,promoter activity interaction Z-score,[1]; [21],0.269 ± 0.11
same,promoter activity interaction Z-score,[1]; [22],0.191 ± 0.14
same,promoter activity interaction Z-score,[1]; [23],-0.315 ± 1
same,promoter activity interaction Z-score,[2]; [8],-0.0683 ± 0.075
same,promoter activity interaction Z-score,[2]; [9],0.0187 ± 0.17
same,promoter activity interaction Z-score,[2]; [10],-0.191 ± 0.093
same,promoter activity interaction Z-score,[2]; [11],0.0521 ± 0.092
same,promoter activity interaction Z-score,[2]; [12],-0.275 ± 0.28
same,promoter activity interaction Z-score,[2]; [13],-0.0815 ± 0.0053
same,promoter activity interaction Z-score,[2]; [14],-0.249 ± 0.035
same,promoter activity interaction Z-score,[2]; [15],-0.155 ± 0.11
same,promoter activity interaction Z-score,[2]; [16],-0.102 ± 0.22
same,promoter activity interaction Z-score,[2]; [17],-0.0516 ± 0.038
same,promoter activity interaction Z-score,[2]; [18],-0.252 ± 0.24
same,promoter activity interaction Z-score,[2]; [19],-0.3 ± 0.093
same,promoter activity interaction Z-score,[2]; [20],-0.0485 ± 0.46
same,promoter activity interaction Z-score,[2]; [21],0.0739 ± 0.13
same,promoter activity interaction Z-score,[2]; [22],-0.505 ± 0.15
same,promoter activity interaction Z-score,[2]; [23],-0.178 ± 0.15
same,promoter activity interaction Z-score,[3]; [8],-0.103 ± 0.25
same,promoter activity interaction Z-score,[3]; [9],0.119 ± 0.028
same,promoter activity interaction Z-score,[3]; [10],0.0776 ± 0.12
same,promoter activity interaction Z-score,[3]; [11],0.434 ± 0.5
same,promoter activity interaction Z-score,[3]; [12],-0.0976 ± 0.35
same,promoter activity interaction Z-score,[3]; [13],0.123 ± 0.056
same,promoter activity interaction Z-score,[3]; [14],0.0868 ± 0.01
same,promoter activity interaction Z-score,[3]; [15],0.176 ± 0.29
same,promoter activity interaction Z-score,[3]; [16],-0.119 ± 0.33
same,promoter activity interaction Z-score,[3]; [17],0.21 ± 0.0092
same,promoter activity interaction Z-score,[3]; [18],-0.0152 ± 0.13
same,promoter activity interaction Z-score,[3]; [19],0.432 ± 0.42
same,promoter activity interaction Z-score,[3]; [20],-0.0937 ± 0.11
same,promoter activity interaction Z-score,[3]; [21],0.211 ± 0.14
same,promoter activity interaction Z-score,[3]; [22],-0.0152 ± 0.04
same,promoter activity interaction Z-score,[3]; [23],0.0431 ± 0.32
same,promoter activity interaction Z-score,[4]; [8],-0.534 ± 0.033
same,promoter activity interaction Z-score,[4]; [9],-0.169 ± 0.36
same,promoter activity interaction Z-score,[4]; [10],-0.0375 ± 0.16
same,promoter activity interaction Z-score,[4]; [11],-0.19 ± 0.42
same,promoter activity interaction Z-score,[4]; [12],-0.381 ± 0.1
same,promoter activity interaction Z-score,[4]; [13],-0.611 ± 0.036
same,promoter activity interaction Z-score,[4]; [14],0.0341 ± 0.39
same,promoter activity interaction Z-score,[4]; [15],-0.905 ± 0.22
same,promoter activity interaction Z-score,[4]; [16],-0.604 ± 0.2
same,promoter activity interaction Z-score,[4]; [17],-0.705 ± 0.19
same,promoter activity interaction Z-score,[4]; [18],-0.397 ± 0.063
same,promoter activity interaction Z-score,[4]; [19],-0.681 ± 0.46
same,promoter activity interaction Z-score,[4]; [20],-0.672 ± 0.32
same,promoter activity interaction Z-score,[4]; [21],-0.651 ± 0.19
same,promoter activity interaction Z-score,[4]; [22],-1.43 ± 0.17
same,promoter activity interaction Z-score,[4]; [23],-1.51 ± 0.4
same,promoter activity interaction Z-score,[5]; [8],0.215 ± 0.46
same,promoter activity interaction Z-score,[5]; [9],-0.134 ± 0.11
same,promoter activity interaction Z-score,[5]; [10],0.137 ± 0.78
same,promoter activity interaction Z-score,[5]; [11],0.0784 ± 0.35
same,promoter activity interaction Z-score,[5]; [12],-0.384 ± 0.091
same,promoter activity interaction Z-score,[5]; [13],-0.498 ± 0.18
same,promoter activity interaction Z-score,[5]; [14],-0.00268 ± 0.38
same,promoter activity interaction Z-score,[5]; [15],-0.408 ± 1.2
same,promoter activity interaction Z-score,[5]; [16],0.0849 ± 0.14
same,promoter activity interaction Z-score,[5]; [17],-0.366 ± 0.29
same,promoter activity interaction Z-score,[5]; [18],-0.234 ± 0.65
same,promoter activity interaction Z-score,[5]; [19],-0.171 ± 0.34
same,promoter activity interaction Z-score,[5]; [20],-0.26 ± 0.16
same,promoter activity interaction Z-score,[5]; [21],-0.185 ± 0.13
same,promoter activity interaction Z-score,[5]; [22],-0.798 ± 0.68
same,promoter activity interaction Z-score,[5]; [23],-1.05 ± 0.11
same,promoter activity interaction Z-score,[6]; [8],-0.199 ± 0.29
same,promoter activity interaction Z-score,[6]; [9],-0.22 ± 0.01
same,promoter activity interaction Z-score,[6]; [10],0.0249 ± 0.041
same,promoter activity interaction Z-score,[6]; [11],-0.00845 ± 0.063
same,promoter activity interaction Z-score,[6]; [12],-0.25 ± 0.099
same,promoter activity interaction Z-score,[6]; [13],-0.192 ± 0.018
same,promoter activity interaction Z-score,[6]; [14],-0.155 ± 0.04
same,promoter activity interaction Z-score,[6]; [15],-0.315 ± 0.23
same,promoter activity interaction Z-score,[6]; [16],-0.226 ± 0.1
same,promoter activity interaction Z-score,[6]; [17],-0.147 ± 0.072
same,promoter activity interaction Z-score,[6]; [18],-0.0586 ± 0.098
same,promoter activity interaction Z-score,[6]; [19],-0.236 ± 0.25
same,promoter activity interaction Z-score,[6]; [20],-0.226 ± 0.079
same,promoter activity interaction Z-score,[6]; [21],-0.186 ± 0.028
same,promoter activity interaction Z-score,[6]; [22],-0.48 ± 0.037
same,promoter activity interaction Z-score,[6]; [23],-0.776 ± 0.47
same,promoter activity interaction Z-score,[7]; [8],-0.462 ± 1.4
same,promoter activity interaction Z-score,[7]; [9],0.741 ± 0.62
same,promoter activity interaction Z-score,[7]; [10],-0.127 ± 0.85
same,promoter activity interaction Z-score,[7]; [11],-0.377 ± 0.42
same,promoter activity interaction Z-score,[7]; [12],0.606 ± 1
same,promoter activity interaction Z-score,[7]; [13],0.0914 ± 0.43
same,promoter activity interaction Z-score,[7]; [14],0.494 ± 1
same,promoter activity interaction Z-score,[7]; [15],-1.65 ± 1.1
same,promoter activity interaction Z-score,[7]; [16],-0.308 ± 0.37
same,promoter activity interaction Z-score,[7]; [17],0.451 ± 1.3
same,promoter activity interaction Z-score,[7]; [18],0.161 ± 0.71
same,promoter activity interaction Z-score,[7]; [19],0.0688 ± 1.3
same,promoter activity interaction Z-score,[7]; [20],-0.227 ± 0.23
same,promoter activity interaction Z-score,[7]; [21],0.167 ± 0.12
same,promoter activity interaction Z-score,[7]; [22],-0.116 ± 0.74
same,promoter activity interaction Z-score,[7]; [23],0.764 ± 1
